Here are results for ten compounds from PubChem BioAssay (NCATS).

A short description of assay [1]: qHTS profiling for inhibitors of Plasmodium falciparum (3D7) proliferation (AID 743322).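 Also: infected erythrocytes exposed to compound for 72 h before lysis; 100% = DMSO vehicle wells and 0% = 0.29 µM artemisinin.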 The conditions noted are these: P. falciparum 3D7 proliferation; at 28.7 µM (top of the series). An outline of the steps: (§1)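 Erythrocytes infected with P. falciparum (0.3% parasitemia, 2.5% hematocrit) incubated with compounds 72 h at 37 C, 5% CO2. Lysis with saponin/Triton buffer containing SYBR Green I, overnight at room temperature in the dark; DNA fluorescence (485/535 nm) normalised to 0.29 uM artemisinin and DMSO.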

A short description of assay [2]: qHTS profiling for inhibitors of Plasmodium falciparum (DD2) proliferation (AID 743323). The settings on record: lower = more inhibition; at 28.7 µM (top of the series). The procedure, abridged: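 SYBR Green fluorescence (ex 485, em 535 nm) of lysed cultures gives parasite DNA content; wells normalized to artemisinin (0.29 uM) and DMSO controls. Infected red cells: 0.3% parasitemia, 2.5% hematocrit, 72 h, 37 C.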

A short description of assay [3]: qHTS profiling for inhibitors of Plasmodium falciparum (HB3) proliferation (AID 743324).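 Also: 100% = DMSO vehicle wells and 0% = artemisinin-treated control wells.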 The conditions noted are these: Plasmodium falciparum HB3 blood-stage proliferation; at 28.7 µM (top of the series). An outline of the steps:
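P. falciparum HB3 grown in erythrocytes (0.3% parasitemia, 2.5% hematocrit final) with compound for 72 h at 37 C, 5% CO2. Parasite DNA detected by SYBR Green after saponin/triton lysis overnight; normalized to 0.29 uM artemisinin and DMSO.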

Assay [4] is described as follows: qHTS profiling of the MIPE4 collection as inhibitors of Plasmodium falciparum (3D7) proliferation (AID 743344).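 Also: scaled between DMSO vehicle wells and 0.29 µM artemisinin as full inhibition.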 The conditions noted are these: P. falciparum 3D7 in erythrocytes, SYBR Green DNA fluorescence, 72 h; at 28.5 µM (top of the series). An outline of the steps: as §1
Assay [5] in a line: qHTS profiling of the MIPE4 collection as inhibitors of Plasmodium falciparum (DD2) proliferation (AID 743345). The settings on record: P. falciparum Dd2 in erythrocytes, SYBR Green DNA, 72 h; at 28.5 µM (top of the series). An outline of the steps: as §1
Assay [6] can be described thus: qHTS profiling of the MIPE4 collection as inhibitors of Plasmodium falciparum (DD2) proliferation (Rep 2) (AID 743346). The conditions noted are these: P. falciparum Dd2 in erythrocytes, SYBR Green DNA, 72 h; at 28.5 µM (top of the series). The procedure, abridged:
as §1

Assay [7] in a line: qHTS profiling of the MIPE4 collection as inhibitors of Plasmodium falciparum (HB3) proliferation (AID 743347).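 Also: plate controls were DMSO vehicle wells for no effect and artemisinin wells for full effect.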 The conditions noted are these: P. falciparum HB3 in erythrocytes, SYBR Green DNA, 72 h; at 28.5 µM (top of the series). The procedure, abridged:
as §1

Turning to `CCOc1ccc(F)cc1C1(O)C(N)=Nc2ccc(Cl)cc21` (stereo not given), the remaining parasite growth % (stronger effect = lower value) in assay [1] was determined as 0.18%. In assay [2], this compound came in with an activity, percent of control of 0.185%. Besides, in assay [3], the remaining proliferation (% of control), lower = more inhibition came out at 1.54%. Moreover, the parasite growth, % of DMSO control in assay [4] is 5.08%. The parasite growth remaining, % of DMSO control (lower = more inhibition) in assay [5] is 6.08%. In assay [6], the parasite growth, % of control (lower = inhibition) is 8.34%. Besides, the growth, % of control in assay [7] came to 5.81%.

Regarding `CC(C)=CCCC(C)=CCNCCNC1C2CC3CC(C2)CC1C3` (stereo not given), in assay [4], the parasite growth, % of DMSO control came out at 4.83%. This compound had a parasite growth remaining, % of DMSO control (lower = more inhibition) in assay [5] of 6.17%. Also, the parasite growth, % of control (lower = inhibition) in assay [6] was determined as 13.8%. Also, in assay [7], the growth, % of control is 2.71%.

For `COc1ccc(S(=O)(=O)N(CCO)c2ccccc2CN(C)CC=Cc2ccc(Cl)cc2)cc1`, in assay [4], the parasite growth, % of DMSO control stood at 6.17%. In assay [5], this compound registered a parasite growth remaining, % of DMSO control (lower = more inhibition) of 26.4%. Further, the parasite growth, % of control (lower = inhibition) in assay [6] was 18.1%. In addition, the growth, % of control in assay [7] worked out at 9.71%.

With `O=C1CCC(C2=C(O)c3ccccc3C(=O)C2=O)CC1`, the remaining parasite growth % (stronger effect = lower value) in assay [1] was 7.05%. The same compound showed an activity, percent of control in assay [2] of 6.83%. The remaining proliferation (% of control), lower = more inhibition in assay [3] stood at 5.38%.

As for `O=C1C(=O)c2ccccc2C(O)=C1C1CCCCC1`, the remaining parasite growth % (stronger effect = lower value) in assay [1] amounted to 3.7%. Also, the activity, percent of control in assay [2] was 4.15%. For the same compound, in assay [3], the remaining proliferation (% of control), lower = more inhibition was 3.28%.

As to `O=C([C@H](Cc1ccc(O[S+](=O)([O-])c2cccnc2)cc1)N[S+](=O)([O-])c1ccccn1)N1CCN(c2ccccc2)CC1`, the remaining parasite growth % (stronger effect = lower value) in assay [1] was 6.76%. In assay [2], this compound displayed an activity, percent of control of 12.3%. The remaining proliferation (% of control), lower = more inhibition in assay [3] is 2.47%.

In the case of `Cc1nc2c(C#N)cccc2n1-c1ccc(C(=O)NC2CC2)s1`, the remaining parasite growth % (stronger effect = lower value) in assay [1] turned out to be 0.492%. In assay [2], this compound registered an activity, percent of control of 1.69%. In assay [3], the remaining proliferation (% of control), lower = more inhibition was found to be 1.16%. The parasite growth, % of DMSO control in assay [4] came out at 6.59%. This compound also returned a parasite growth remaining, % of DMSO control (lower = more inhibition) in assay [5] of 9.03%. For the same compound, the parasite growth, % of control (lower = inhibition) in assay [6] came out at 10.3%. The growth, % of control in assay [7] turned out to be 4.26%.

For `O=C([C@H](Cc1ccc(O[S+](=O)([O-])c2cccc3cnccc23)cc1)N[S+](=O)([O-])c1cccnc1)N1CCN(c2ccccc2)CC1`, the remaining parasite growth % (stronger effect = lower value) in assay [1] is -1.25%. This compound registered an activity, percent of control in assay [2] of 0.979%. For the same compound, in assay [3], the remaining proliferation (% of control), lower = more inhibition was -0.812%.

For the compound `O=C([C@@H](Cc1ccc(O[S+](=O)([O-])c2cccc3cccnc23)cc1)N[S+](=O)([O-])c1cccc2cccnc12)N1CCN(c2ccccc2)CC1`, the remaining parasite growth % (stronger effect = lower value) in assay [1] was 0.884%. The activity, percent of control in assay [2] was 3.45%. Further, in assay [3], the remaining proliferation (% of control), lower = more inhibition stood at 1.75%.

As to `O=C([C@@H](Cc1ccc(O[S+](=O)([O-])c2ccccn2)cc1)N[S+](=O)([O-])c1cccc2cccnc12)N1CCN(c2ccccc2)CC1`, in assay [1], the remaining parasite growth % (stronger effect = lower value) is -0.32%. Further, the activity, percent of control in assay [2] came out at 1.5%. Besides, in assay [3], the remaining proliferation (% of control), lower = more inhibition came to 0.71%.
